Compounds with a hit are over-represented: about 3.5% of the library has one in this group of screens.
FBW7 act: activators of human E3 ligase FBW7. AlphaScreen FBW7–phospho-cyclin E peptide binding, activator screen. normalized activity (activation), % at 26.1 µM. Q969H0. actives 0.13% (n = 650,000); in the data active = normalized activity above about 1.9%;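 note: purified mutant Fbw7 with reduced substrate affinity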
GPR151 ag: activators of human GPR151; Q8TDV0; PathHunter beta-arrestin GPR151 cells, luminescence; activation, % at 11.2 µM; actives 1% (n = 650,000); AID 1508602; in the data active = activation above about 4.9%
MITF primary: blocks human microphthalmia-associated transcription factor; AlphaScreen MITF homodimerization, bead proximity signal; inhibition, % at 2.6 µM; actives 0.91% (n = 650,000); AID 1259374; O75030; in the data active = inhibition above about 50%
Target sequence (O75030 whole entry, looked up): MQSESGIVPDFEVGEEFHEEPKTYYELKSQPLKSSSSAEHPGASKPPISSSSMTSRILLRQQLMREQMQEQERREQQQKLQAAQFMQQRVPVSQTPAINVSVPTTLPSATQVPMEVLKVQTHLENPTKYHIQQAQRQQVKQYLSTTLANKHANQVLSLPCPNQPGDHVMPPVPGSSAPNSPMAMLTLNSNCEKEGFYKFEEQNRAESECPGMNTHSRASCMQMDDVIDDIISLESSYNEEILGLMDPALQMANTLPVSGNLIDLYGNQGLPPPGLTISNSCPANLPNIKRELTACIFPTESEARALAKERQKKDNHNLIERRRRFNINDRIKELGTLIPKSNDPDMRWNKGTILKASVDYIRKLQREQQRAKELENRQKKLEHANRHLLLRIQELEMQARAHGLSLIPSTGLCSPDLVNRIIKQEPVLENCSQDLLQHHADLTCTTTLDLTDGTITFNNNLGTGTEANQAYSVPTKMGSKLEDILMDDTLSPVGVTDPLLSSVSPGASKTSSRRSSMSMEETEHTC
TEAD-YAP inh: TEAD-YAP interaction inhibition | HEK-TIYL cells, TEAD-Gal4/YAP UAS-luciferase luminescence | inhibition, % at 9.12 µM | actives 1.4% (n = 640,000) | AID 1259422; in the data active = inhibition above about 32%
Numbers stand for hits; n = inactive.

SMILES	FBW7 act	GPR151 ag	MITF primary	TEAD-YAP inh
COc1cccc(Nc2nnc(SCC(=O)NNC(=O)c3ccccn3)s2)c1	n	n	n	79
COc1ccc(C(=O)Nc2nc3ccc4sc(C)nc4c3s2)c(OC)c1	n	n	n	48
CN(C)CCN1CCN(c2ccnc3cc4ccccc4cc23)CC1	n	n	n	44.5
COc1ccc(C(=O)/C(=C\c2ccco2)N2C=CC=CC2=C(C#N)C#N)cc1	n	n	n	43
COCCNc1ccnc2c(-c3ccc4c(c3)OCO4)cnn12	n	n	n	50.7
NC(=O)C1CCN(c2nc(-c3ccc([N+](=O)[O-])cc3)cs2)CC1	n	n	n	n
COc1ccc(-n2ncc3c(Nc4ccc(C)cc4C)ncnc32)cc1	n	n	n	n
CN1CCN(CCCCOc2cccc(C(F)(F)F)c2)CC1	n	n	n	n
CCN(CC)c1ccc(/C=N\NC(=O)c2ccc(O)cc2)c(O)c1	n	n	n	n
O/N=C1\CCCC\C1=C\c1ccco1	n	n	n	n
Cc1cccc(-c2nnc(SCC(=O)Nc3ccccc3F)o2)c1	n	n	n	64
c1cc(-n2cnc3c(NCCN4CCOCC4)nc(N4CCC(N5CCOCC5)CC4)nc32)cs1	n	n	n	43
C=CCOc1ccc(/C=C2\SC(=N)N(c3nccs3)C2=O)cc1OCC	n	n	n	36
CCCC(CCn1c(C)[n+](CC)c2ccc(C#N)cc21)S(=O)(=O)O (stereo unspecified)	1.9	n	n	n
C=CCn1c(SCC(=O)Nc2nccs2)nc2sc3c(c2c1=O)CCCC3	n	n	n	n
CN1CCN(C(=O)c2ccc(-c3nc(C(=O)Nc4ccc(Oc5ccccc5)cc4)cs3)cc2)CC1	n	n	n	43.8
Cc1nc(C)c(/C(O)=C/c2nc3ccccc3oc2=O)s1	n	n	58	n
Fc1ccc(CN2CCN(C3CCCCC3)CC2)cc1	n	n	n	n
CCC(C)N1C(=O)/C(=C/c2c(NCc3ccco3)nc3ccccn3c2=O)SC1=S (stereo unspecified)	n	n	n	43
CCCOc1ccc(C(=O)Nc2ccc3c4c(cccc24)CC3)cc1	n	n	n	n
CCCCC(=O)NC(c1ccc(Cl)cc1)c1ccc2cccnc2c1O (stereo unspecified)	n	n	n	85
COc1ccc(NC(=O)c2ccccn2)cc1	n	n	n	51
Oc1c(C(c2cccnc2)N2CCCC2)ccc2cccnc12 (stereo unspecified)	n	n	65.4	n
N#Cc1c(NC(=O)COc2cccc3ccccc23)sc2c1CCCC2	2.0	n	n	n
CCOc1cccc(NC(=O)C2CC(=O)N(CCc3ccc(OC)c(OC)c3)C(=Nc3ccc(OC)cc3)S2)c1 (stereo unspecified)	n	n	n	n
SMILES	FBW7 act	GPR151 ag	MITF primary	TEAD-YAP inh
Cc1ccn2c(-c3csc(Nc4ccc(N(C)C)cc4)n3)c(C)nc2c1	n	n	n	54
NC(=O)NC(=O)/C=C/c1cn(-c2ccccc2)nc1-c1ccccc1	n	n	n	n
CC(=O)Nc1nc(-c2ccc3c(c2)CCN3C(=O)C2CCCCC2)c(C)s1	n	n	n	77.7
Cc1ccn2cc(-c3ccc(F)cc3)nc2c1	n	n	n	72.9
O=C(N/N=C/c1cc([N+](=O)[O-])ccc1O)c1ccccc1O	n	n	86.7	n
Cc1ccc(C(=O)Nc2cccc(OC(=O)c3cccc(S(=O)(=O)N4CCC(C)CC4)c3)c2)cc1	n	n	n	68
c1ccc2c(Nc3nc(Nc4ccc(N5CCOCC5)cc4)c4[nH]cnc4n3)nccc2c1	n	n	n	38
Cc1nc(-c2c(C(F)(F)F)oc3c(C)c(C)ccc3c2=O)cs1	n	n	n	n
O=S(=O)(c1ccc(Cl)s1)N1CCCCCC1	n	n	n	n
COc1ccc(OC)c(C2CC(=O)c3c([nH]c(C(=O)OC(C)C)c3C)C2)c1 (stereo unspecified)	n	n	n	50.0
Nc1nc2ccccc2n1C(=O)c1ccc(F)cc1	n	n	n	52
CCc1ccc(OCC(=O)Nc2nccs2)cc1	n	n	n	86
CCOc1cc(C#N)c(NC(=O)c2cccnc2)cc1OCC	n	n	n	55
CC(C)N(CCNc1nc(N2CCOCC2)nc2c1ncn2-c1ccsc1)C(C)C	n	n	n	55
CC(=O)Nc1nc2ccccc2n1Cc1ccccc1Cl	n	n	n	32.6
COC(=O)CN(c1ccc(Cl)cc1)S(=O)(=O)c1ccccc1	n	n	n	n
O=C(NC1CC1)c1ccc(-c2nc(NCCN3CCOCC3)c3ncn(-c4ccccc4)c3n2)cc1	n	n	n	67
Cc1c(/C=N/Nc2cccc3cccnc23)c(=O)n(-c2ccccc2)n1C	n	n	n	87.8
Cc1ccc2onc(CNC(=O)N3CCCC3)c2c1	n	n	n	n
Cc1cccc(NC(=O)C2CCCN(S(=O)(=O)c3ccc4c(c3)oc(=O)n4C)C2)n1 (stereo unspecified)	n	n	n	34.2
COc1ccccc1OCC(=O)Nc1ccc(N2CCCS2(=O)=O)cc1	n	n	n	n
O=C(Nc1cccc(C(F)(F)F)c1)c1cc([N+](=O)[O-])ccc1Cl	n	n	n	52
CCCNC(=O)Cn1cnc2sc(C(=O)NCCCN(CC)CC)c(C)c2c1=O	n	n	n	n
COc1ccc2nc(Nc3nc(-c4ccccn4)cs3)sc2c1	n	n	51	49
O=C(CCSc1ccc(Cl)cc1)Nc1nc(-c2ccccn2)cs1	n	n	n	33.5
SMILES	FBW7 act	GPR151 ag	MITF primary	TEAD-YAP inh
O=c1c(CN2CCc3ccccc3C2)coc2ccccc12	n	n	n	34
Cn1ccnc1SCc1cc(=O)c(OC(=O)c2ccccc2Cl)co1	n	n	n	n
COCCn1nnnc1CN1CCOCC1	n	n	n	n
Cc1ccc(Nc2nc(-c3cccnc3)cs2)c(C)c1	n	n	n	49
Cc1[nH]ncc1-c1ccc2nc(C3COc4ccccc4C3)[nH]c(=O)c2c1 (stereo unspecified)	n	n	n	50
COc1cccc(C(=O)Nc2ccc3oc(-c4ccc(F)cc4)cc(=O)c3c2)c1	n	n	n	n
N#Cc1ccc(NC(=O)c2cc(-c3ccc(O)cc3)on2)cc1	2.3	n	n	n
CN(C)N1C(N)=C(C#N)C(c2ccc(C(F)(F)F)cc2)C2=C1CCCC2=O (stereo unspecified)	2.1	n	n	n
Cc1ccc(N2C(=O)/C(=C/c3ccc(N(C)C)cc3)N=C2c2ccccc2F)c(C)c1	n	n	n	68
CCOC(=O)C(=O)Nc1ccccc1C(N)=O	n	n	n	n
CC(C)NC(=S)N/N=C/c1cccc(O)c1O	n	n	90	n

High-throughput results: PubChem, The Scripps Research Institute Molecular Screening Center
